The source of these data is PubChem BioAssay (NCI).

The panel holds about 83,000 compounds, 20% with a hit somewhere; the sample as a whole holds those more often.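 Activity criterion: percent growth below 10, measured after cells in 96-well plates were exposed to a single compound concentration for 48 hours.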 The source made the active and inactive calls.

For this assay, the system named is NCI-H23 lung. The assay is described as follows: NCI-60 one-dose screen, 48 h (100 = growth as untreated, 0 = no growth, -100 = all killed). The note with it: 10 µM. How it is done:
Growth inhibition of the NCI-H23 human Non-Small Cell Lung tumor cell line is measured as a screen for anti-cancer activity. Cells are grown in 96 well plates and exposed to the test compound for 48 hours. Compounds are tested at a single concentration, which is 10^-5 M for most compounds. The reported endpoint is percent growth (GI% or GIPRCNT), where numbers from 0 - 100% represent growth inhibition, and numbers from -100% - 0 represent cell death. For example, a value of 40 represents 60% growth inhibition. A value of 0 means no net growth occurred over the course of the experiment. A value of -40 indicates 40% of cells at the beginning of the experiment died by the end of the experiment. A value of -100 means all cells are dead at the end of the experiment.
NCI-60 Human Tumor Cell Lines Screen was performed using the standard one-dose NCI protocol, which is described in more detail at https://dtp.cancer.gov/discovery_development/nci-60/default.htm.
Compounds with GIPRCNT values below 10 were considered active. Activity score was based on GIPRCNT using the following formula: […]
Score is 0 for GIPRCNT values of 100 or above, 50 for GIPRCNT values of 0, and 100 for GIPRCNT values of -100.
For the compound `COc1cc(/C=N/NC(=O)c2ccccc2Nc2cccc(C(F)(F)F)c2)cc(OC)c1OC`, the growth was 45.3% (inactive).

For `CCOC(=O)c1ccc(NC(=O)Nc2ncc(Cl)cc2Cl)cc1`, the growth was 93.9% (inactive). The result for `N#Cc1c(C#N)c(SSc2c(C#N)c(C#N)c(N)n2-c2ccccc2)n(-c2ccccc2)c1N` reads 94.8% (inactive); that for `CCCCCCCCCCCCC1C/C=C\CCCC(=O)O1` (stereo not given), 91.1% (inactive); that for `CC1CN(Cc2ccccc2)C(=O)NC1=O` (stereo not given), 110% (inactive).

Consider `COc1cc(/C(=C2/O[C@@H]([C@H]3COC(C)(C)O3)[C@H]3OC(C)(C)O[C@@H]23)c2ccc3ccccc3c2)cc(OC)c1OC`, for which the growth is 46.2% (inactive). As to `O=C(O)c1ccc(P(=O)(O)O)c([N+](=O)[O-])c1`, the growth was 115% (inactive). For the compound `COc1cc(Cc2cc(-c3ccc(Cl)cc3)n[nH]c2=O)ccc1O`, the growth is 83.5% (inactive).

As to `c1ccc2c(-c3nc(N4CCOCC4)c4c5c(sc4n3)CCCCCC5)cccc2c1`, the growth is 107% (inactive). Next, `Clc1ccc(Nc2ccnc(NCCCNc3ccnc4cc(Cl)ccc34)n2)cc1`: 45.6% (inactive); `O=C(Nc1cccc(-n2cc(-c3ccncc3)c(-c3ccc(O)c(Cl)c3)n2)c1)Nc1ccc(Cl)c(Cl)c1`: 5.31% (active). The result for `O=C(O)CN1C(=O)c2cccc3cccc(c23)C1=O` reads 101% (inactive). The result for `CCCC#CCN(CC)CC` reads 111% (inactive); that for `COc1ccc(-c2nn(-c3cccc(NC(=O)Nc4cc(C(F)(F)F)cc(C(F)(F)F)c4)c3)cc2-c2ccncc2)cc1Cl`, 5.1% (active); that for `CN(C)C=Nc1cc(Cl)ccc1Cl`, 101% (inactive). With `O=C1CC[C@@H]2CCCC[C@@H]2C1`, the growth was 99.9% (inactive). The result for `CC/C(=C(/c1ccc(OCCN(C)C)cc1)c1ccc(OC(=O)CCCCCCCCC(=O)c2c(C)[nH]c(/C=C3\N=C(c4ccc[nH]4)C=C3OC)c2C)cc1)c1ccccc1` reads 88% (inactive); that for `O=C1c2ccc3c4c(ccc(c24)C(=O)N1CCNCc1ccccc1)C(=O)N(CCNCc1ccccc1)C3=O`, -49.4% (active). The result for `O=C1OCC2=C1C(c1cccc(Cl)c1)c1cc3c(cc1N2CCO)OCCO3` (stereo not given) reads 19.6% (inactive); that for `COc1ccc(-c2nn(-c3cccc(NC(=O)c4cccc(C(F)(F)F)c4)c3)cc2-c2ccncc2)cc1Cl`, 52% (inactive).

As for `O=C(Nc1ccncc1)C(=O)c1cn(S(=O)(=O)c2cc(Cl)cc(Cl)c2)c2ccccc12`, the growth was 70.3% (inactive). Next, `CCOC(=O)N1C/C(=C/c2ccc(F)cc2)C(=O)/C(=C/c2ccc(F)cc2)C1`: 12.2% (inactive); `O=S(=O)(NCCCNc1nccc(-c2c(-c3ccc(F)cc3)nc3sccn23)n1)c1ccc(F)cc1`: 56.2% (inactive); `COc1cc(Nc2ncnc(Nc3ccc4c(n3)NC(=O)C(C)(C)O4)n2)cc(OC)c1OC`: 25.5% (inactive).

As to `Cc1ccc(NC(=O)CSc2nc3ccccc3c(=O)n2CCc2ccccc2)c(C(=O)O)c1`, the growth is 101% (inactive). With `O=C(CSSCC(=O)c1ccc(Cl)cc1)c1ccc(Cl)cc1`, the growth was 79.5% (inactive).

On to `COc1ccc2c(c1)/C(=C\c1c[nH]c3ccc(OC)cc13)C(=O)N2`, for which the growth is 49.4% (inactive). For `CC(C)(C)c1cc(Br)cc(C(C)(C)C)c1O`, the growth is 107% (inactive).

With `FC(F)(F)c1ccc(-c2cnc(Cl)nc2N2CCC3(CC2)OCCO3)cc1`, the growth is 94.9% (inactive). The result for `COc1ccc(-c2nc3sccn3c2-c2nc3c([nH]2)C(=O)c2ccccc2C3=O)cc1` reads 95.7% (inactive); that for `COc1ccc(-c2ccc3cc(C(=O)Nc4ccc(O)c(C(=O)/C=C/c5cc(OC)c(OC)c(OC)c5)c4)ccc3c2)cc1`, 94.3% (inactive). Next, `COc1ccc(/C=C/C(=O)Nc2ccc(-c3nc4ccc(F)cc4s3)cc2)cc1`: 86.3% (inactive); `COc1cc(-c2cc(/C=C/C(=O)c3ccc(Cl)c(Cl)c3)[nH]n2)cc(OC)c1OC`: 101% (inactive). The result for `COC(=O)C1(C)Cc2cc(OC(C)=O)c(OC(C)=O)cc2N1` (stereo not given) reads 91.5% (inactive); that for `CNc1ncc(-c2ccc(C(F)(F)F)cc2)c(NC2CCCCCC2)n1`, 62.6% (inactive).

As for `O=C1OCC2=C1C(c1ccc(Cl)c(Cl)c1)c1cc3c(cc1N2CCO)OCCO3` (stereo not given), the growth was 32.5% (inactive).

As to `COc1ccc(S(=O)(=O)NCCCNc2nccc(-c3c(-c4ccc(F)cc4)nc4sccn34)n2)cc1`, the growth is 74.8% (inactive). The result for `Cc1nc2oc3ccccc3c(=O)c2cc1C(=O)NCc1ccccc1` reads 85.9% (inactive); that for `CCCCCCc1cc(N=Nc2ccc(S(=O)(=O)Nc3cc(C)nc(C)n3)cc2)c(O)cc1O`, 102% (inactive); that for `CN(C)CCOc1nc2ccccc2c2c1-c1ccc(Cl)cc1C2=O`, -43.9% (active).
